Results taken from PubChem BioAssay AID1159580 (chemical genetic matrix, 2015).
The whole screen tested about 5,500 compounds, of which about 2,000 (36%) were called active. Roughly 18% stayed inconclusive and do not appear here. Cut-off read from the data, not from the text of the source: active = normalized growth mostly below about 0.91 (no sharp cut-off); inconclusive = no clear call, values can overlap the other calls; inactive = mostly above about 0.92. This is one part of the list.

Experiment: chemical genetic growth profiling, strain panel (AID 1159580);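 note: tested at 20 µM; growth read once vehicle control cultures reached saturation at 30 °C; 1 = growth at the plate median or of vehicle wells; lower values mean less growth of the strain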
Details: S. cerevisiae deletion strains, growth OD

Measured: normalized growth

Cc1sc2ccccc2c1CC1=NCCN1
inactive: locus YAL040C, strain CLN3, active compounds read low 0.972 | locus YCL061C, strain MRC1 (second series), active compounds read low 0.993 | locus YDR150W, strain NUM1, active compounds read low 0.995 | locus YER002W, strain NOP16, active compounds read low 0.988 | locus YGR078C, strain PAC10, active compounds read low 1 | locus YJR075W, strain HOC1, active compounds read low 1.01 | locus YMR263W, strain SAP30, active compounds read low 1 | locus YNL175C, strain NOP13, active compounds read low 1.03 | locus YNL197C, strain WHI3, active compounds read low 1 | locus YNL224C, strain SQS1, active compounds read low 1 | locus YOR083W, strain WHI5 (second series), active compounds read low 0.982 | locus YPL241C, strain CIN2, active compounds read low 1
